The values that follow come from PubChem BioAssay (NCATS).

Each structure is given as a SMILES string. Inconclusive results are not listed. The source made the active and inactive calls. The call rests on the fitted dose curve; in most records, active means well fitted cell-killing curve with a large enough effect; inconclusive means small, poorly fitted or top-dose-only effect, or effect the other way; inactive means no such curve, though single readings can be large or run the other way.
Potency means the concentration at half of the fitted maximal effect.

A short description of the test: Quantitative High-Throughput drug screen in 47 multiple myeloma cell lines against the NCATS MIPE library collection: U266_ATCC cell viability assay (AID 1919864). Further: nearly all actives have a fitted effect of over 35% in size. The conditions noted are these: U266 myeloma viability, CellTiter-Glo ATP luminescence, 48 h; series mostly up to 45.8 µM. The text has this: PI: Beverly A. Mock Ph.D.
Laboratory of Cancer Biology and Genetics,
Center for Cancer Research, National Cancer Institute,
National Institute of Health, Bethesda, Maryland
Drug resistance and disease progression are common in multiple myeloma (MM) patients, underscoring the need for new therapeutic combinations. […] We hypothesized that effective combinations would reduce MYC expression and enhance p16 activity. […] These preclinical data identify potentially useful drug combinations for evaluation in drug-resistant MM and reveal potential mechanisms of combined drug sensitivity.
Described herein is the primary MIPE qHTS used to cherrypick compounds. Validated compounds were then further tested for potential synergistic activiy.
[1] Peat TJ, Gaikwad SM, Dubois W, Gyabaah-Kessie N, Zhang S, Gorjifard S, Phyo Z, Andres M, Hughitt VK, Simpson RM, Miller MA, Girvin AT, Taylor A, Williams D, D'Antonio N, Zhang Y, Rajagopalan A, Flietner E, Wilson K, Zhang X, Shinn P, Klumpp-Thomas C, McKnight C, Itkin Z, Chen L, Kazandijian D, Zhang J, Michalowski AM, Simmons JK, Keats J, Thomas CJ, Mock BA. Drug combinations identified by high-throughput screening promote cell cycle transition and upregulate Smad pathways in myeloma. Cancer Lett. 2023 Aug 1;568:216284. doi: 10.1016/j.canlet.2023.216284. Epub 2023 Jun 24. PMID: 37356470; PMCID: PMC10408729.
SEQUENCE No. (e.g., 1, 2, 3, etc.); […] (e.g., Cells, Incubation, Reagent, etc.); VALUE and DESCRIPTION.
1; Cells; 5 uL; white, solid bottom 1536-well Greiner assay plate.
2; Compounds; 23 nL; Kalypsis pin tool (Wako USA) equipped with a 1536-well pin head to transfer to the assay plates.
3; Incubation; 48 hours; 37C incubation.
4; Reagent;5uL; CellTiter Glo (Promega).
5; Detector; 425V; Luminescence; Viewlux PerkinElmer.
NOTES (numbers refer to Sequence numbers above)
1. The cell-based screening methods employed in this study were like those previously published. Briefly, the corresponding myeloma cell lines were screened in 1,536-well plates with 500 cells, 5-uL per well for inhibition of cell viability (assessed by measuring ATP levels with CellTiterGlo).
2. NCATS MIPE 4.0 library of approved and investigational drugs were added using the Kalypsis pin tool. Wells treated with DMSO only for 100% viability and media only for 0% viability were used as controls.
3. The assay plates were covered and incubated for 48 hours in a 37C, 5% CO2 incubator with controlled humidity.
4. After 48 hours, CellTilter-GloTM luminescent substrate mix (Promega) reagent was added to the assay plate and plates we incubated for 5 min at room temperature.
5. Signal was measured as median relative luminescence units on a ViewLux (PerkinElmer) multiplate reader.
[1] Heske CM, Davis MI, Baumgart JT, Wilson K, Gormally MV, Chen L, Zhang X, Ceribelli M, Duveau DY, Guha R, Ferrer M, Arnaldez FI, Ji J, Tran HL, Zhang Y, Mendoza A, Helman LJ, Thomas CJ. Matrix Screen Identifies Synergistic Combination of PARP Inhibitors and Nicotinamide Phosphoribosyltransferase (NAMPT) Inhibitors in Ewing Sarcoma. Clin Cancer Res. 2017 Dec 1;23(23):7301-7311. doi: 10.1158/1078-0432.CCR-17-1121. Epub 2017 Sep 12. PMID: 28899971; PMCID: PMC6636827.
In the case of `O=C(CC12CC3CC(CC(C3)C1)C2)Nc1cccc2nc(NCCNCCO)ccc12`, the Potency was 23.5 µM (active).

`CCNC(=O)CCCC=CC[C@@H]1[C@H](C=CC(O)CCc2ccccc2)[C@@H](O)C[C@@H]1O` (stereo not given in full): the Potency result is “inactive”.

In the case of `CC(=O)OCC(=O)[C@@]12OC(C)(C)O[C@H]1C[C@H]1[C@@H]3C[C@H](F)C4=CC(=O)C=C[C@]4(C)[C@@]3(F)[C@@H](O)C[C@@]12C`, the Potency entry was “inactive”.

Take `N#CC(=C1Nc2ccccc2S1)c1ccnc(OCc2ccc(CN3CCOCC3)cc2)n1`: the Potency is 5.26 µM (active).

As for `C[C@]12C=CC(=O)C=C1CC[C@@H]1[C@@H]2[C@@H](O)C[C@@]2(C)[C@@H]1CC[C@]2(O)C(=O)CO`, the Potency entry is “inactive”.

As to `N#CC1(c2cccc(C(=O)Nc3cc(Oc4ccc5nc(NC(=O)C6CC6)sc5n4)ccc3F)c2Cl)CC1`, the Potency is 5.26 µM (active).

For `Fc1ccc(CNc2ncnc3ccc(F)cc23)cc1`, the Potency was 13.2 µM (active).

As for `O=C(c1ccc(F)c(F)c1Nc1ccc(I)cc1F)N1CC(O)([C@H]2CCCCN2)C1`, the Potency was 23.5 µM (active).

As to `COc1c(C)c2c(c(O)c1CC=C(C)CCC(=O)O)C(=O)OC2`, the Potency is 8.33 µM (active).

As for `C[C@@H](N)c1ccc(C(=O)Nc2ccnc3[nH]ccc23)cc1`, the Potency was 16.6 µM (active).

As to `O=C(O)Cc1cccc(OCCCN(Cc2cccc(C(F)(F)F)c2Cl)CC(c2ccccc2)c2ccccc2)c1`, the Potency entry was “inactive”.

`C=CC[N+]1([C@H]2C[C@H]3[C@@H]4CC[C@H]5C[C@H](O)[C@@H](N6CCOCC6)C[C@]5(C)[C@@H]4CC[C@]3(C)[C@H]2OC(C)=O)CCCC1`: the Potency entry is “inactive”.

For the molecule `C[C@]12CCC3=C4CCC(=O)C=C4CC[C@@H]3[C@H]1CC[C@@]2(O)CC#N`, the Potency entry is “inactive”.

Consider `CCOC(=O)N1CCN([N+]([O-])=NOc2cc(ON=[N+]([O-])N3CCN(C(=O)OCC)CC3)c([N+](=O)[O-])cc2[N+](=O)[O-])CC1`, for which the Potency is 7.43 µM (active).

Take `OC[C@H]1O[C@@H](OCCc2ccc(O)cc2)[C@H](O)[C@@H](O)[C@H]1O`: the Potency is 20.9 µM (active).

In the case of `Cc1ccc2c(c1)c1c(n2CCc2ccc(C)nc2)CCN(C)C1`, the Potency result is “inactive”.

For the molecule `O=C1NC(=O)C(=Cc2ccc(-c3ccc(F)cc3O)o2)S1`, the Potency entry is “inactive”.

For `CN(C)N=Nc1nc[nH]c1C(N)=O`, the Potency result is “inactive”.

With `COc1ccc2nc3cc(Cl)ccc3c(Nc3cc(CN4CCCC4)c(O)c(CN4CCCC4)c3)c2n1`, the Potency is 23.5 µM (active).

Consider `NC1(C(=O)N[C@@H](CCO)c2ccc(Cl)cc2)CCN(c2ncnc3[nH]ccc23)CC1`, for which the Potency is 13.2 µM (active).

For the molecule `COc1ccc(-c2cc(=O)c3c(O)cc(O[C@@H]4O[C@H](CO[C@@H]5O[C@@H](C)[C@H](O)[C@@H](O)[C@@H]5O)[C@@H](O)[C@H](O)[C@@H]4O)cc3o2)cc1O`, the Potency is 18.7 µM (active).

On to `COc1cc2c(cc1OC)CC(=O)N(CCCN(C)C[C@H]1Cc3cc(OC)c(OC)cc31)CC2`, for which the Potency is 16.6 µM (active).

With `CN(C)c1ccc(-c2nc3ncc(Cl)c(N4CCN(CC(=O)Nc5nccs5)CC4)c3[nH]2)cc1`, the Potency was 2.96 µM (active).

With `CC1(C)[C@H]2CC[C@]3(C)[C@@H](C(=O)C=C4[C@@H]5C[C@@](C)(C(=O)O)CC[C@]5(C)CC[C@]43C)[C@@]2(C)CC[C@@H]1O`, the Potency entry was “inactive”.

With `O=C(O)c1nc(=O)[nH]c(=O)[nH]1`, the Potency entry was “inactive”.

For `O=C(c1ccc(C=Cc2n[nH]c3ccccc23)cc1)N1CCNCC1`, the Potency was 18.7 µM (active).

As for `Cc1csc(-c2nnc(Nc3ccc(Oc4ncccc4-c4ccnc(N)n4)cc3)c3ccccc23)c1`, the Potency was 23.5 µM (active).

Consider `Cc1cnc(-c2cc(N3CCN(C(=O)CCS(C)(=O)=O)CC3)ncc2Cl)c(C)c1`, for which the Potency entry was “inactive”.

Take `O=S(=O)(NCCNCC=Cc1ccc(Br)cc1)c1cccc2cnccc12`: the Potency is 20.9 µM (active).

Consider `O=c1[nH]c(=O)n([C@H]2C[C@@H](O)[C@@H](CO)O2)cc1C(F)(F)F`, for which the Potency entry was “inactive”.

Turning to `CCOC(=O)[C@H]1O[C@H]1C(=O)N[C@@H](CC(C)C)C(=O)NCCC(C)C`, the Potency was 10.5 µM (active).

For the molecule `CNC1[C@H](O)C(O[C@@H]2C(O)C(O[C@H]3O[C@H]([C@@H](C)NC)CC[C@H]3N)[C@@H](N)C[C@H]2N)OC[C@]1(C)O` (stereo not given in full), the Potency result was “inactive”.

`CC(O)=C(C#N)C(=O)Nc1ccc(C(F)(F)F)cc1`: the Potency is 23.5 µM (active).

On to `Cc1[nH]c(C=C2C(=O)Nc3ccc(S(=O)(=O)N(C)c4cccc(Cl)c4)cc32)c(C)c1C(=O)N1CCN(C)CC1`, for which the Potency is 23.5 µM (active).

Regarding `OCCn1cc(-c2ccc3c(c2)CCC3=NO)c(-c2ccncc2)n1`, the Potency is 23.5 µM (active).

Turning to `O=C(c1ccc(C(=O)N2CCC(N3CCCC3)CC2)c(Nc2ccccc2)c1)N1CCC(N2CCCC2)CC1`, the Potency entry was “inactive”.

Turning to `C[C@@H]1O[C@@H](O[C@H]2CC[C@@]3(C)[C@H](CC[C@@H]4[C@H]3C[C@@H](O)[C@]3(C)[C@@H](C5=CC(=O)OC5)CC[C@]43O)C2)C[C@H](O)[C@@H]1O[C@H]1C[C@H](O)[C@H](O[C@H]2C[C@H](O)[C@@H](O)[C@@H](C)O2)[C@H](C)O1` (stereo in doubt), the Potency is 0.121 µM (active).

With `CC[C@@H]([C@H](C)O)n1ncn(-c2ccc(N3CCN(c4ccc(OCC5CO[C@@](Cn6cncn6)(c6ccc(F)cc6F)C5)cc4)CC3)cc2)c1=O` (stereo not given in full), the Potency result is “inactive”.

In the case of `CNC1CCC(N(Cc2cccc(-c3ccncc3)c2)C(=O)c2sc3ccccc3c2Cl)CC1` (stereo not given), the Potency was 16.6 µM (active).

On to `CC1(COc2ccc3c(c2)ncn3-c2ccc3cccc(N4CCC(N)CC4)c3n2)COC1`, for which the Potency was 0.059 µM (active).
